Molecules are shown by their SMILES. Out of some 75,000 compounds screened, about 15 (0.02%) were called active. Not shown: some 3% with an inconclusive outcome. The sample holds actives, similar compounds and a random draw of the others, so the mix is not that of the screen. Unmarked numbers belong to inactive results. Calls come from the whole dose curve; as a rule, active = well fitted inhibition curve with a large enough effect in the main read-out, with a control signal flat (not every such curve was filed as active); inconclusive = small, poorly fitted or top-dose-only effect, or a change in a side signal; inactive = flat fitted curve, though single readings scatter.

Caspase-7 (Homo sapiens), sequence (P55210 24-198 limits assumed): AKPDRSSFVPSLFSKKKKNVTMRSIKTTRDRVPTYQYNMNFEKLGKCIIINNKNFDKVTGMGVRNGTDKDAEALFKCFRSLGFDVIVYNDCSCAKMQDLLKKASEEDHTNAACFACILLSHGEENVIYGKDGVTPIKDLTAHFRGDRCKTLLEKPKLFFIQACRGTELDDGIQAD
Caspase-7 (Homo sapiens), sequence (P55210 207-303 limits assumed): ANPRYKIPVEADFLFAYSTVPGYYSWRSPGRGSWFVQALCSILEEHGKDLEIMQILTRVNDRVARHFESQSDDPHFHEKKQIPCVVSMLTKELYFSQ

The target of the experiment is Caspase-7 (Homo sapiens) (UniProt P55210). Kind of experiment: qHTS Assay for Allosteric/Competitive Inhibitors of Caspase-7. Note: % of control where 0% means no effect. Particulars: recombinant caspase-7, Ac-DEVD-AFC fluorescence rate; series mostly up to 57.5 µM; activity change, negative = inhibition: at the top concentration. From the text:
NIH Molecular Libraries Screening Centers Network [MLSCN]
NIH Chemical Genomics Center [NCGC]
PI Name: Dr. James Wells,
Dr. Enrique Perez-Paya, Dr.Janice Williams, Dr. Dennis Wolan, a person
The caspases (Cysteine Aspartyl Protease) comprise a related family of 14 dimeric proteases that are critical mediators of apoptosis (programmed cell death) and inflammation. The caspases represent an important class of drug targets for stroke, ischemia, cancer and inflammatory diseases. […] One goal of this project was to identify compounds that act as allosteric inhibitors via stabilizing the procaspase form of the enzyme. Previous work in Well's laboratory has shown that such allosteric inhibitors can be identified and these act by binding at the dimer interface of enzyme (Hardy, Lam et al., 2004).
The biochemical assay was configured using purified caspase 7 at a high enzyme concentration to promote formation of the homodimers and thus facilitate the identification of allosteric inhibitors. The overall goal was to identify reversible inhibitors with better drug-like properties than the currently available set of aspartyl-containing peptidomimetics that covalently bind the active site. Caspase 7 was assayed using the profluorescent substrate Ac-DEVD-AFC. After initiation of the assay with substrate the plates were rapidly read using an automated robotic system (Kalypsys, Inc.) to maintain consistent timing. A kinetic mode of detection was used where the initial rate was collected (estimated final product formation was ~10%). Compounds were screened as a concentration-titration series that ranged from 57 uM to 0.7 nM. Below is the protocol used for caspase 7.
NCGC Assay Protocol Summary:
Caspase 7 was prepared in buffer (50 mM HEPES pH 7.5, 50 mM KCl, 200 mM NaCl, 10 mM DTT, 0.1% CHAPS) at a concentration of 66.6 nM and 3 uL was dispensed to all wells using black solid Kalypsys 1536-well plates. 20 nL of DMSO containing compounds was added using a pin-tool (Kalypsys Inc.) to columns 5-48. Then 20 nL of DMSO solution from a control plate was added to columns 1-4. Controls were: Column 1, 16 point titration with each concentration in duplicate (1:1 dilutions in DMSO; final starting concentration was 57 uM) of the caspase 7 inhibitor Ac-DEVD-CHO (Alexis Biochemicals); Column 2, a 16 point titration with each concentration in duplicate of the free AFC fluorophore prepared in DMSO (Alexis Biochemicals), final starting was 40 uM; Column 3 neutral (DMSO only) control; Column 4: DMSO alone, to serve as a negative control (no substrate was added). Then 1 uL of 20 uM the substrate Ac-DEVD-AFC (Alexis Biochemicals) prepared in the same buffer was dispensed to all wells except columns 2 and 4 and the plates were immediately transferred (< 1 min) to the Viewlux. The plates were then exposed using 405 nm excitation/520 nm emission filters for 4 sec and read at 20 sec intervals for 3 min. Final enzyme concentration was 50 nM and the final substrate concentration was 5 uM.
Concentration-response curves were fitted to the data calculated from slope of the linear regression of fluorescent intensity versus time (the rate). The concentration-effect curves were then classified based on curve quality (r2), response magnitude and degree of measured activity. […] Inconclusive compounds had appreciable concentration-dependent effects on both the measured rate and the interpolated basal fluorescence intensity at the start of the reaction but where the basal fluorescent intensity was marginal (e.g. < 10-fold). Inconclusive compounds also encompass highly fluorescent compounds (>100-fold increases in fluorescent intensities values relative to controls) where artificial concentration-dependent decreases in the rate occurred at high compound concentrations due to fluorescent interferences.
Keywords: Caspase 7, proteases, profluorescent, MLSMR, MLSCN, NIH Roadmap, qHTS, NCGC
For orientation: In qHTS, concentration-response curves come from the screen itself.
Consider `Cc1ccc(S(=O)(=O)NC(C)C(=O)Nc2ccccc2C(=O)N2CCCC2)cc1` (stereo unspecified), for which the “activity change, negative = inhibition” value was 0.252%. Consider `CC(=O)OC1CCC2(O)CC1(C)CCC1C2CC1(C)C` (stereo unspecified), for which the “activity change, negative = inhibition” value was 1.05%. As for `BrC1C(Br)C(Br)C(Br)C(Br)C1Br` (stereo unspecified), the “activity change, negative = inhibition” value is -0.843%. In the case of `Cc1ccc(S(=O)(=O)C2(S(=O)(=O)c3ccc(C)cc3)CCCC2)cc1`, the “activity change, negative = inhibition” value is 5.15%.

Consider `CCC1=C(OC(=O)N(CC)CC)N2C(=O)OC(=NCC3CC3)[C@]2(C)[C@H]2C1=CC[C@H]1C(=O)N(CC(=O)OC)C(=O)[C@H]12`, for which the “activity change, negative = inhibition” value was -3.1%. The result for `Fc1ccc(-c2nnc3sc(-c4ccc5c(c4)OCO5)nn23)cc1` reads -2.97%. The result for `Cn1c2c(c(=O)n(C)c1=O)C(c1ccc(O)cc1)Nc1ccccc1O2` (stereo unspecified) reads -0.743%. As for `CCOC(=O)c1[nH]c2c(c1C)C(=O)CC(c1ccc(N(C)C)cc1)C2` (stereo unspecified), the figure is -4.88%; as for `COc1ccc(NS(=O)(=O)c2ccc(NC(=O)C(C)(C(F)(F)F)C(F)(F)F)cc2)nn1`, -1.99%; as for `Cc1cc(C(=O)COC(=O)c2cccs2)c(C)n1-c1c(C)n(C)n(-c2ccccc2)c1=O`, 5.46%. In the case of `Cc1ccccc1CN1CCN(CC(=O)NCc2ccccn2)C1=O`, the “activity change, negative = inhibition” value was -3.4%. `Cc1cc(C)cc(N(CC(=O)Nc2c(C)n(C)n(-c3ccccc3)c2=O)S(C)(=O)=O)c1`: the “activity change, negative = inhibition” value was 1.18%. Regarding `COc1ccc(Cn2c(=O)sc3ccccc32)cc1OC`, the “activity change, negative = inhibition” value is 4.76%. The result for `CCOC(=O)N1CCN(C(=O)CSc2nnc(-c3c[nH]c4ccccc34)n2CCOC)CC1` reads -1.93%.

For the molecule `CC(=O)N1CCC2(CCCN(c3ncccn3)C2)CC1`, the “activity change, negative = inhibition” value was -0.0087%.

For `COc1cc(OC)c(C(=O)Nc2ccc(N(C)C)cc2)cc1OC`, the “activity change, negative = inhibition” value was 0.862%. The result for `CC1CSc2nnc(CCc3ccccc3)n21` (stereo unspecified) reads -1.75%; that for `O=c1c(O)c(-c2ccc(O)cc2)oc2ccccc12`, -1.75%; that for `CC(C)NS(=O)(=O)c1ccc(OCC(=O)Nc2ccc3c(c2)OCCO3)cc1`, -0.453%. Turning to `CS(=O)(=O)c1ccc2nc(NC(=O)C3CCCCC3)sc2c1`, the “activity change, negative = inhibition” value was -1.36%. `Cn1c(=S)c2[nH]c(SCCCc3ccccc3)nc2n(C)c1=O`: the activity change, negative = inhibition is 0.0837% [at 11.5 µM].

Consider `CN(C)CCc1c[nH]c2ccc(Cn3cncn3)cc12`, for which the “activity change, negative = inhibition” value is 0.22%.

Consider `C[N+](C)(C)CCNC(=O)c1c(O)c2c([nH]c1=O)CCCC2`, for which the “activity change, negative = inhibition” value is 0.0221%. The result for `CCOC(=O)N1CCC(O)(c2cc(C)c(C)cc2C)CC1` reads 0.455%. Turning to `CCCN1C(=O)C(NS(=O)(=O)c2ccc(N)cc2)(C(F)(F)F)C(C(=O)OC)=C1C` (stereo unspecified), the “activity change, negative = inhibition” value was 1.12%.

Regarding `Oc1cc(O)c2c(c1)OC(c1ccc(O)c(O)c1)C(O)C2` (stereo unspecified), the “activity change, negative = inhibition” value was -8.9%. On to `C=CCn1c(COc2ccccc2F)nnc1SCC(=O)N1CC(=O)Nc2ccccc21`, for which the “activity change, negative = inhibition” value is -2.2%. The result for `O=NO` reads “inactive”; that for `COC(=O)c1ccc(N(CC(=O)NC2CCCC2)C(=O)CNC(=O)c2ccco2)cc1`, -1.2%. The result for `COc1ccc(C(=O)CSc2nccc(=O)[nH]2)cc1` reads -0.19%. `CC(C)C(N)C(=O)OCCOCn1cnc2c(=O)[nH]c(N)nc21` (stereo unspecified): the “activity change, negative = inhibition” value is 0.177%.

For the molecule `NC(=O)C1CCN(C(=O)c2ccc(C(F)(F)F)cc2)CC1`, the “activity change, negative = inhibition” value was -0.1%. Turning to `COc1ccc2c3c1OC1CC(O)C=C[C@@]31CCN(C)C2` (stereo partly specified), the “activity change, negative = inhibition” value was 0.921%. Take `CCN(CC)C(=O)CSc1nnc(-c2ccc(S(=O)(=O)NCc3ccccc3Cl)cc2)o1`: the “activity change, negative = inhibition” value is 6.38%. As for `Cc1ccccc1NC(=O)c1cc(S(=O)(=O)N2CCOCC2)cs1`, the figure is -0.15%; as for `CCOC(=O)c1[nH]cnc1C(=O)NC1CCCCC1`, -0.201%. Turning to `CC1CCCCN1CCCNC(=O)c1ccc(-n2c(=O)c(=O)[nH]c3ccccc32)cc1` (stereo unspecified), the “activity change, negative = inhibition” value is -0.222%. As for `CCCn1c(SCC(=O)Nc2cccc(C(=O)OCC)c2)nnc1-c1ccoc1C`, the figure is -2.89%; as for `COC(=O)CC1C(C)(C)C(OC(C)=O)C2CC3=C4CC(=O)OC(c5ccoc5)[C@]4(C)CCC3[C@@]1(C)C2=O` (stereo partly specified), 0.157%; as for `O=C1NS(=O)(=O)c2ccccc21`, -0.547%. `CCOc1ccc(NS(=O)(=O)c2ccc(OCC(=O)NCCCOC)cc2)cc1`: the “activity change, negative = inhibition” value was -0.0247%. The result for `COc1cccc(Cn2c(=O)c(C)nc3cnc(Oc4ccccc4)nc32)c1` reads -5.86%. The result for `CCOc1ccc(Cn2c(SCCCCC#N)nc3c2c(=O)n(C)c(=O)n3C)cc1OCC` reads -1.76%; that for `Cc1onc(-c2ccccc2Cl)c1C(=O)NCCn1ccc2ccccc21`, -2.02%. As for `CC1O[C@@H](Oc2c(-c3ccc(O)c(O)c3)oc3cc(O)cc(O)c3c2=O)C(O)C(O)C1O` (stereo partly specified), the figure is -0.198%; as for `CCC1Oc2ccc(Cl)cc2N(CC(=O)O)C1=O` (stereo unspecified), -0.283%.

For `CC(C)(CSc1nncn1/N=C/c1ccco1)NS(=O)(=O)c1ccc(Cl)cc1`, the “activity change, negative = inhibition” value was -1.02%.

Consider `O=C(Cc1cccs1)N1CCCC(c2nc(-c3ccc(S(=O)(=O)N4CCCC4)cc3)no2)C1` (stereo unspecified), for which the “activity change, negative = inhibition” value was -4.24%. Take `CC12CN3CC(C)(CN(C1)C3c1ccc(Cl)cc1Cl)C2=O` (stereo unspecified): the “activity change, negative = inhibition” value was 1.96%. In the case of `CCOC(=O)Cc1csc(NC(=O)CN(C)S(=O)(=O)c2ccc3c(c2)CCC(=O)N3)n1`, the “activity change, negative = inhibition” value was -1.68%. The result for `CC1CCCC(NC(=O)CN2CCN(Cc3ccc(Cl)cc3)C2=O)C1C` (stereo unspecified) reads -0.0034%.

Source of the values: PubChem BioAssay AID889 (National Center for Advancing Translational Sciences (NCATS), 2007).
